Screening results deposited in PubChem BioAssay by National Center for Advancing Translational Sciences (NCATS).
The list is not random: actives were taken first. Their share in the collection is about 10%.
ALOX12 inhib: qHTS Assay for Inhibitors of 12-hLO (12-human lipoxygenase) | Polyunsaturated fatty acid lipoxygenase ALOX12 (Homo sapiens), P18054 | purified 12-hLO, xylenol orange hydroperoxide absorbance | Potency, µM (highest dose often 57.1 µM), most hits filed as inhibitors | 150,000 tested, 0.12% active; active = well fitted inhibition curve with a large enough effect; inconclusive = small, poorly fitted or top-dose-only effect; note: nearly all actives have a fitted effect of over 55% in size
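150 nM 12hLO, 25 mM Hepes pH 7.0 + 0.01% Triton X-100; cpd preinc 15 min RT; 40 uM arachidonic acid, 30 min RT; Fe-XO 30 min; A573/A405 ratio as read-out.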
ALDH1A1 block: qHTS Assay for Inhibitors of Aldehyde Dehydrogenase 1 (ALDH1A1). AID 1030, 2008. Aldehyde dehydrogenase 1A1 (Homo sapiens), P00352. 220,000 tested, 7.3% active. Potency, µM (titrated, usually from 75.3 µM), hits mostly inhibitors. Purified ALDH1A1, NADH fluorescence, propionaldehyde substrate
Target sequence (P00352 whole entry, looked up): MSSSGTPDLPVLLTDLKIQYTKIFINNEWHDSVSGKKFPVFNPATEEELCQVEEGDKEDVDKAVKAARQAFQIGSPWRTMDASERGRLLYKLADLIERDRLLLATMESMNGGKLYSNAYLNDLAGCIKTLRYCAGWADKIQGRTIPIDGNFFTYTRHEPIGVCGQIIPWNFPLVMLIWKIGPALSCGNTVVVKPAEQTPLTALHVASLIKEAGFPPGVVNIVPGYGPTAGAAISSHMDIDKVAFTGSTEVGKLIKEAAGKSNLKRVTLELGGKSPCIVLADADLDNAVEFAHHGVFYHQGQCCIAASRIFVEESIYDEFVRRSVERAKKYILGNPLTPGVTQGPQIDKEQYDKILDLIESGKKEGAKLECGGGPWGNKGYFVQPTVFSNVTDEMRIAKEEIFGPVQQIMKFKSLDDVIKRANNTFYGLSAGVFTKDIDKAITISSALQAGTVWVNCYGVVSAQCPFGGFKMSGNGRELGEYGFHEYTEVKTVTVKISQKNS
LMNA splice mod: qHTS Assay for Modulators of Lamin A Splicing; HeLa LMNA splicing GFP/RFP minigene ratio, 48 h; 200,000 tested, 0.01% active; Potency, µM (highest dose often 46.1 µM), most hits filed as inhibitors; AID 1487, 2009; active = well fitted inhibition curve with a large enough effect in the signal ratio, with a control signal flat, not every such curve was filed as active; inconclusive = small, poorly fitted or top-dose-only effect, or effect the other way, or a change in a side signal; the % refers to the signal ratio
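Read-out is the ratio of GFP to DsRed2 object intensity, acquired by 488 nm laser-scanning cytometry on HeLa lamin A-EGFP minigene reporter cells. Compound incubation 48 hrs at 37 °C in Opti-MEM with 2% FBS; DMSO 0.5% final.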
HPGD inh: qHTS Assay for Inhibitors of HPGD (15-Hydroxyprostaglandin Dehydrogenase); 15-hydroxyprostaglandin dehydrogenase [NAD(+)] (Homo sapiens), P15428; purified HPGD, NADH fluorescence kinetic, PGE2 substrate; Potency, µM, actives largely listed as inhibitors; 150,000 tested, 4.3% active
Target sequence (P15428 whole entry, looked up): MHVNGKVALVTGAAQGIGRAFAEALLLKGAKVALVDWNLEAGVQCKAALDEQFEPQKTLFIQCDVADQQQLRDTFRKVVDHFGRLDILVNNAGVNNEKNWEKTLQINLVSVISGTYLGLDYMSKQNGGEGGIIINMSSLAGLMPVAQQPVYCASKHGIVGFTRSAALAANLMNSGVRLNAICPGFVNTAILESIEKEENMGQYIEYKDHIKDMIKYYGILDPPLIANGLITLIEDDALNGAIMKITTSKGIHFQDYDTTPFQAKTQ
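NADH formation kinetics: reaction with 30 uM PGE2 and 1 mM NAD+ (final), 20 nM enzyme, Tris-HCl pH 8 with Tween 20, after 15 min compound preincubation at room temperature. Fluorescence change, last versus first of five reads.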
PNC inhibitor: High Content Assay for Compounds that inhibit the Assembly of the Perinucleolar Compartment; PC3M PTB-GFP, PNC prevalence imaging, 16 h; active compounds read low; activity change (PNC), negative = inhibition, % at 10 µM; 140,000 tested, 3.1% active; AID 2417, 2010;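 active = readout at or below -70, meaning at least 70% loss of cells showing the perinucleolar compartment, a nuclear body marking cancer cells; inconclusive = readout between -30 and a set limit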
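PC3M cells stably expressing PTB-GFP, 750–1000 cells/well, treated 16 h at 37 °C with compound (23 nl of library stock), in duplicate. After paraformaldehyde fixation and Hoechst stain, imaged at 20x; PNC prevalence scored by image analysis.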
Numbers stand for hits; – = inactive; ? = inconclusive; · = no result shown; [ ] = another dose, or the depositor's remark. Unless noted, calls come from the whole dose curve; as a rule, active = well fitted inhibition curve with a large enough effect (not every such curve was filed as active); inconclusive = small, poorly fitted or top-dose-only effect, or another doubt; inactive = no such curve, though single readings can be large or run the other way.

SMILES | ALOX12 inhib | ALDH1A1 block | LMNA splice mod | HPGD inh | PNC inhibitor
O=S(=O)(CCOc1ccccc1)c1nc2ccccc2[nH]1 | – | 6.31µM | ? | – | –
O=C(NNC(=S)Nc1ccc(F)cc1)c1cccc([N+](=O)[O-])c1 | · | – | · | · | ·
O=C(CSc1nnnn1-c1ccccc1)NCc1cccs1 | – | – | – | – | –
C=CCn1c(SCC(=O)c2ccccc2)nnc1-c1ccc2c(c1)OCO2 | – | 25.1µM | – | 5.62µM | –
Cn1c(CCNC(=O)c2ccco2)nc2cc(NC(=O)C3CCCCC3)ccc21 | – | – | – | – | -114
CC(=O)c1ccc(NC(=O)CCc2c(C)nn(-c3ccc4nnc(C)n4n3)c2C)cc1 | · | · | – | · | ·
O=C(CN1CCOc2ccccc21)NCc1ccco1 | – | 11µM | – | – | -106
CCCCOCCOCCOCCCC | – | – | · | – | ·
CCNc1ncc2nc(-c3ccc(F)cc3)c(=O)n(-c3ccccc3)c2n1 | · | ? | – | · | ·
CC(=O)N1CCC(N(CCN2CCOCC2)C(=S)Nc2ccccc2C)CC1 | – | – | – | – | -112
Cc1ccc(/C=C/C(=O)N2CCc3ccccc3C2)cc1 | – | – | – | 14µM | –
Cc1ccc(N2CC(C(=O)NCc3ccc4c(c3)OCO4)CC2=O)cc1C (centres undefined) | – | 14µM | – | – | –
Cc1ccc(S(=O)(=O)N2CCCOC2CNC(=O)C(=O)NCc2cccnc2)cc1 (centres undefined) | – | – | – | – | –
O=C(NCc1nc2ccccc2[nH]1)c1ccc(Cl)c(S(=O)(=O)N2CCCC2)c1 | – | – | – | – | ?
O=C(N/N=C/c1cc(Br)ccc1O)C(=O)Nc1ccccc1OC(F)(F)C(F)F | ? | – | ? | – | –
COc1cccc(OCC(=O)NCCS(=O)(=O)N2CCN(c3ccccc3F)CC2)c1 | · | · | – | · | ·
O=S(=O)(NCc1nc2cccnc2n1Cc1ccc(F)cc1)c1ccc(Cl)s1 | · | · | – | · | ·
c1ccc2c(c1)OC(CCCN1CCCCC1)c1ccccc1S2 (centres undefined) | – | – | – | – | -100
Oc1ccc(-c2nc(=S)[nH][nH]2)cc1 | ? | ? | – | ? | –
Cc1cccc(CN2CCC(CNC(=O)Cn3ncc4c([nH]c5ccc(C)cc54)c3=O)CC2)c1 | · | · | – | · | ·
N=C1S/C(=C\c2ccco2)C(=O)N1c1nccs1 | · | 10µM | ? | · | ·
CC(C)N(C)C | – | – | · | – | ·
Cc1cccc(-n2nnnc2SCC(=O)NCCN2C(=O)CSC2=O)c1 | – | 20µM | – | – | –
Cc1noc(C)c1CS(=O)(=O)c1ccc([N+](=O)[O-])cc1 | · | 32µM | · | · | ·
CCN1C(=O)C(O)(CC(=O)/C=C/C=C/c2ccccc2)c2ccccc21 (centres undefined) | – | ? | – | – | –
SMILES | ALOX12 inhib | ALDH1A1 block | LMNA splice mod | HPGD inh | PNC inhibitor
Fc1ccc(NC(=S)Nc2ccc(Cl)cc2)cc1 | · | – | ? | · | ·
O=C(CSc1nc2ccccc2[nH]1)N1CCN(c2ccc(F)cc2)CC1 | – | 25µM | – | – | –
CC(=O)OCC(=O)[C@]1(O)C(OC(C)=O)CC2C3CCC4=CC(=O)C=C[C@@]4(C)[C@]3(F)C(O)C[C@]21C (some centres undefined) | – | – | · | – | ·
COC(=O)Sc1nnc(-c2ccc(Br)cc2)o1 | – | 8.9µM | – | 22µM | –
O=C(NC1CCCCC1)c1ccc(N2CCCC2=O)cc1 | – | – | – | 8.9µM | –
Cn1cccc1C(=O)N1CCC2(CCN(C(=O)Nc3cccc(F)c3)CC2)CC1 | – | – | · | – | ·
CCC(=O)N1CCc2cc(Br)cc(S(=O)(=O)NCCc3ccc(C)cc3)c21 | · | · | – | · | ·
COc1ccc(-c2nc(SC)n(C)c(=O)c2C#N)cc1OC | – | ? | – | ? | –
N#Cc1ccccc1NC(=O)Nc1ccc(Cl)cc1 | – | ? | – | – | -109
COc1ccc(C(=O)Cc2ccc(OC)c(OC)c2)cc1 | – | – | ? | – | ?
O=C(NCc1ccco1)C(c1ccco1)N(Cc1cccs1)C(=O)Cn1nnc2ccccc21 (centres undefined) | – | 14µM | – | – | –
Cc1ccc(S(=O)(=O)N2CCC(c3ccncc3)CC2)c(C)c1 | · | · | – | · | ·
N/C(=N\OC(=O)c1ccccc1Cl)c1ccccc1 | – | – | –[0.0737 µM] | 11µM | –
COCCNC(=O)C(=O)NCC1OCCCN1S(=O)(=O)c1cccs1 (centres undefined) | – | 18µM | – | – | –
CCN(C(=O)CSc1nc2ccccc2c2nc(CCn3c(C)nc4ccccc43)nn12)c1cccc(C)c1 | · | · | – | · | ·
COc1cc(NC(=S)NCCC(c2ccccc2)c2ccccc2)cc(OC)c1 | 22µM | ? | ? | – | –
Cc1ccc(C(=O)CSc2nc3cc(S(=O)(=O)N4CCOCC4)ccc3o2)cc1 | – | 14µM | – | 25µM | –
COc1ccc(-n2c(Cc3cccn3C)nnc2SCC(=O)Nc2ccc3c(c2)OCCO3)cc1 | – | 1µM | – | – | –
CCCCS(=O)(=O)Nc1ccc(Cc2ccncc2)cc1 | – | – | ? | 15.8µM | –
S=C(NCc1ccco1)Nc1ccc(Cl)cc1 | – | ? | ? | 18µM | –
O=C(c1ccccc1F)N1CCN(c2ccc([N+](=O)[O-])c(NCC3CCCO3)c2)CC1 (centres undefined) | · | 11µM | ? | · | ·
Cc1ccc(-n2nnnc2CNC(=O)c2ccccc2)cc1C | · | · | – | · | ·
CCCc1nc2c(sc3nc4c(cc32)COC(C)(C)C4)c(=O)o1 | · | ? | – | · | ·
COc1ncc2nc(C)c(=O)n(Cc3cccs3)c2n1 | – | – | · | – | ·
O=C(c1sc(N2CCOCC2)nc1-c1ccccc1)N1CCCCC1 | – | – | – | – | –
SMILES | ALOX12 inhib | ALDH1A1 block | LMNA splice mod | HPGD inh | PNC inhibitor
O=C(O)[C@H]1O[C@H]1C(=O)O | –[11.4 µM] | –[13.5 µM] | · | – | ·
O=C(O)CSc1cc(-c2ccccc2)nc2ccccc12 | –[11.4 µM] | –[13.5 µM] | · | – | ·
c1ccc(CSc2nnc(-c3cccs3)o2)cc1 | – | – | – | 20µM | –
C#CCN1C(=O)C(O)(CC(=O)/C=C/C=C/c2ccccc2)c2ccccc21 (centres undefined) | · | 6.3µM | – | · | ·
O=c1[nH]c(C2CCCN(S(=O)(=O)c3ccccc3)C2)nc2c1nnn2Cc1ccccc1 (centres undefined) | – | 10µM | – | 14µM | ?
COc1ccc(S(=O)(=O)NCCSC(C)(C)C)c(Cl)c1Cl | – | 2.38µM | – | ? | –
C=CCNC(=O)c1c(Cl)cccc1Cl | – | ? | – | ? | –
C=Cc1c(C)c2cc3nc(cc4[nH]c(cc5nc(cc1[nH]2)C(C)=C5CCC(=O)O)c(CCC(=O)OC)c4C)[C@@]1(C)C3=CC=C(C(=O)OC)[C@H]1C(=O)OC (tested in a mixture with another compound) | – | – | ? | – | ·
COc1cc(OC)c(NC(=O)c2ccc3nc(C(C)C)oc3c2)cc1Cl | · | · | – | · | ·
CC(=O)Nc1ccc(S(=O)(=O)N(C)CC(=O)OCC(=O)N2CCc3ccccc32)cc1 | – | 8.91µM | – | – | –
